The text below walks through data of article PMC7862700, “An all-to-all approach to the identification of sequence-specific readers for epigenetic DNA modifications on cytosine”.

Experiment in all cases: DAPPL (digital affinity profiling via proximity ligation, sequencing); 10 mM Tris-HCl pH 7.5, 50 mM NaCl, 1 mM DTT, 4% glycerol, room temperature, 30 min; GST-TFs on glutathione beads, 16-mer random dsDNA library, 0.1% formaldehyde crosslink after washing; high values mean tight binding
One assay has as its target T1, FEV (Homo sapiens, UniProt Q99581 1-238).
T1 sequence: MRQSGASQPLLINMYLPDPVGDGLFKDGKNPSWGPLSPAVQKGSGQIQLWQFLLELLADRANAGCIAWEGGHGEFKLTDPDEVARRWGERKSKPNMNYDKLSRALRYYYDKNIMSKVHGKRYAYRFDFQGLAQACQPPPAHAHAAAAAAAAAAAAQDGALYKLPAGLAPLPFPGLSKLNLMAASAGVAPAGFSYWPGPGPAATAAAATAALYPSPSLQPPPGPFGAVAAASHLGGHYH
Conditions: protein: recombinant; tags: N-terminal GST; dsDNA, one strand shown. The procedure, abridged:
(§1)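 After expression in yeast as GST fusions, human transcription factors were bound to glutathione beads, DNA-barcoded and mixed with a tag-only sample. The pools were incubated with 200 nmole of a 16-mer random double-stranded DNA library in Tris/NaCl/DTT/glycerol buffer (30 min, room temperature), washed and crosslinked with 0.1% formaldehyde. Proximity ligation with BsaI/T4 ligase ran for 1 h at 37 °C, before PCR amplification and sequencing on an Illumina NextSeq500. Binding signal is a hexamer's read frequency for a factor divided by its frequency for the tag-only sample.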

The next assay addresses ETV5 (Homo sapiens, UniProt P41161 1-510). Conditions: protein: recombinant; tags: N-terminal GST; dsDNA, one strand shown. Summed up:
as §1

For the next assay, the target named is HSF1 (Homo sapiens, UniProt Q00613 1-529). Conditions: protein: recombinant; tags: N-terminal GST; chain copies: 3; dsDNA, one strand shown. The procedure, abridged:
as §1

Another assay addresses T2, SPIC (Homo sapiens, UniProt Q8N5J4 1-248).
T2 sequence: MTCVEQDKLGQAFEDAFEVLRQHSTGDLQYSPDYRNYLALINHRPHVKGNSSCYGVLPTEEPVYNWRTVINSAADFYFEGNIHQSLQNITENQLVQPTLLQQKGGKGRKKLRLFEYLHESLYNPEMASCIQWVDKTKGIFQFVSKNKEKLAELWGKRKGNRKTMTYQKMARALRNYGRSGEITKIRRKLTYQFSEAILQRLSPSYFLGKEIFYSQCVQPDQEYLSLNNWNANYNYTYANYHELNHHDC
Conditions: protein: recombinant; tags: N-terminal GST; dsDNA, one strand shown. Summed up: as §1

The target of a further assay is ELF4 (Homo sapiens, UniProt Q99607 1-663). Conditions: protein: recombinant; tags: N-terminal GST; dsDNA, one strand shown. The procedure, abridged:
as §1

A further assay deals with T3, ELK4 (Homo sapiens, UniProt P28324-2 1-405).
T3 sequence: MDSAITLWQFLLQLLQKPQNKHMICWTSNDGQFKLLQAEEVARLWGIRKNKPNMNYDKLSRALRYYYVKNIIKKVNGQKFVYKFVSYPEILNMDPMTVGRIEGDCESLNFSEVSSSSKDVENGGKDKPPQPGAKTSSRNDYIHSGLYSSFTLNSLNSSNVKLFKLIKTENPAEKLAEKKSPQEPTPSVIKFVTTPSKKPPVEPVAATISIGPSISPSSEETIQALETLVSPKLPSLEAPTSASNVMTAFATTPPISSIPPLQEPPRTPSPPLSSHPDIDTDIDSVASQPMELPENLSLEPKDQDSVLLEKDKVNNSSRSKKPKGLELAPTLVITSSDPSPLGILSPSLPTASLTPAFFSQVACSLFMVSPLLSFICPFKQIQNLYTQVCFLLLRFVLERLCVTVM
The note with it: protein: recombinant; tags: N-terminal GST; dsDNA, one strand shown. The procedure, abridged: as §1

Another assay has as its target T4, ETV2 (Homo sapiens, UniProt O00321 1-342).
T4 sequence: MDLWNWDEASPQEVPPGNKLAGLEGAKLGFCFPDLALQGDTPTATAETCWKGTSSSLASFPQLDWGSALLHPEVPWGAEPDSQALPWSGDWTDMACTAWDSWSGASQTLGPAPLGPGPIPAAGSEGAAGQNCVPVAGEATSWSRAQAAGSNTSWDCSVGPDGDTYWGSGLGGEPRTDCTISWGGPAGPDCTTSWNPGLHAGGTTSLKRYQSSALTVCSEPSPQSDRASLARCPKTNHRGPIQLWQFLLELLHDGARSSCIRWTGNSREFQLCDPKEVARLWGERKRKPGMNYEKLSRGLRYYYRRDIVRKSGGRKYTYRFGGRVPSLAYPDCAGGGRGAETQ
Conditions: protein: recombinant; tags: N-terminal GST; dsDNA, one strand shown. The procedure, abridged:
as §1

The target of a further assay is T5, ELF3 (Homo sapiens, UniProt P78545 1-371).
T5 sequence: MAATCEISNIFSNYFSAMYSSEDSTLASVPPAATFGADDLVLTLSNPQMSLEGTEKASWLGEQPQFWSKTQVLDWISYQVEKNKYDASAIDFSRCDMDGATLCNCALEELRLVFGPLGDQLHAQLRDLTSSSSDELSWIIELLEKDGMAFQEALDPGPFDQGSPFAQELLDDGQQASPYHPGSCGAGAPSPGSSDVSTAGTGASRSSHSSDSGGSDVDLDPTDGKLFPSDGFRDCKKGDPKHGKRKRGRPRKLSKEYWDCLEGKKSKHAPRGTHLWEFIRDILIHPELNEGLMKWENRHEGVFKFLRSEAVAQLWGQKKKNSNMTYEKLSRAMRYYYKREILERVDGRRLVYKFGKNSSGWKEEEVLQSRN
The note with it: protein: recombinant; tags: N-terminal GST; dsDNA, one strand shown. The procedure, abridged: as §1

For a further assay, the target named is CRX (Homo sapiens, UniProt O43186 1-299). The note with it: protein: recombinant; tags: N-terminal GST; dsDNA, one strand shown. The procedure, abridged: as §1
CRX, sequence (O43186 whole entry): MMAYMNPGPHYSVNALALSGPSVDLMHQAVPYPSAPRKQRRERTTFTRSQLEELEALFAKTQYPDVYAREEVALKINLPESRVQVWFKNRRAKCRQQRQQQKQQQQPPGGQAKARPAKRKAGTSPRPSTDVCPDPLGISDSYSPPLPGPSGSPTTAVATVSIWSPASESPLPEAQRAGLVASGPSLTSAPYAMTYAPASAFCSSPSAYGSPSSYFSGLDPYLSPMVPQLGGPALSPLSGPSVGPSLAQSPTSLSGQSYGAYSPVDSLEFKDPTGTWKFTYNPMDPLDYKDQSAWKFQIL
Another assay concerns the target ETV1 (Homo sapiens, UniProt P50549 1-477). The note with it: protein: recombinant; tags: N-terminal GST; dsDNA, one strand shown. Summed up:
as §1

The target of another assay is T6, ERF (Homo sapiens, UniProt P50548 1-548).
T6 sequence: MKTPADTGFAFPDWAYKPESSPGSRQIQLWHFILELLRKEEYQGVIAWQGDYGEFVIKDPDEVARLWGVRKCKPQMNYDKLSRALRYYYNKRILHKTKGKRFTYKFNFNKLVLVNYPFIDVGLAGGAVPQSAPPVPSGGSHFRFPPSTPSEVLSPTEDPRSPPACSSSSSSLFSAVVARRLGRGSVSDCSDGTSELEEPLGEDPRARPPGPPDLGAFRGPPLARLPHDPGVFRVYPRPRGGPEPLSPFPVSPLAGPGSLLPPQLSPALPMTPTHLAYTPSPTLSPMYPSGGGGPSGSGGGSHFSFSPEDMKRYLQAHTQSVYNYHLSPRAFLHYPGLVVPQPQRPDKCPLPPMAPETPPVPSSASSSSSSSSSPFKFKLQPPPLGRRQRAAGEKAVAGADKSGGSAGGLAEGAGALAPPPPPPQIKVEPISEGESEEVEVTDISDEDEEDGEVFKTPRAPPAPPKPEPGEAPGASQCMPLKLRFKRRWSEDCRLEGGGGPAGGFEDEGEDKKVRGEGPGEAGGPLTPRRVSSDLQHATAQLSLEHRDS
The note with it: protein: recombinant; tags: N-terminal GST; dsDNA, one strand shown. Summed up: as §1

The target in the next assay is T7, ETV3L (Homo sapiens, UniProt Q6ZN32 1-361).
T7 sequence: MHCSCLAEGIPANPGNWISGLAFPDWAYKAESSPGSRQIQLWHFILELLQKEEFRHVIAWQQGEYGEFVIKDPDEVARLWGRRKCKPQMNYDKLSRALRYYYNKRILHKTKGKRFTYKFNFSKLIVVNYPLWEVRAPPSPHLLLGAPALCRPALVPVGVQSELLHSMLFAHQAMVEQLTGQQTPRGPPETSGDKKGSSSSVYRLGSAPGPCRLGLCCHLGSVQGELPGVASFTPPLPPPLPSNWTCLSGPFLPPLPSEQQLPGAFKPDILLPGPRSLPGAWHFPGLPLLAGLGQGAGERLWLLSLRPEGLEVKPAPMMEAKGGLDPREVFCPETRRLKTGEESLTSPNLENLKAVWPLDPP
Conditions: protein: recombinant; tags: N-terminal GST; dsDNA, one strand shown. The procedure, abridged:
as §1

Another assay addresses T8, ETS2 (Homo sapiens, UniProt P15036 1-469).
T8 sequence: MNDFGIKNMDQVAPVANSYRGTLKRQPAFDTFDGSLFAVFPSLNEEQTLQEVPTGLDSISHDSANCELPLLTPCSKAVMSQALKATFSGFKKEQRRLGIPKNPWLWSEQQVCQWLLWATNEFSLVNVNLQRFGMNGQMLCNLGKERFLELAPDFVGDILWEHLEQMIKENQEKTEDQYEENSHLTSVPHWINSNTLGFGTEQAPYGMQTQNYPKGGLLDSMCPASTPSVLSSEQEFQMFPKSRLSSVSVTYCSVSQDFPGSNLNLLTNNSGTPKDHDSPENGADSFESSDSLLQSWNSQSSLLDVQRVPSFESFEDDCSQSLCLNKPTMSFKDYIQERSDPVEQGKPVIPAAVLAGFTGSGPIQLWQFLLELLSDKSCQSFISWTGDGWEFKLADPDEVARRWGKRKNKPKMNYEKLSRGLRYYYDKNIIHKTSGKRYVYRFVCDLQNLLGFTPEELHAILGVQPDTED
The note with it: protein: recombinant; tags: N-terminal GST; dsDNA, one strand shown. The procedure, abridged: as §1

In the next assay the target is T9, SPDEF (Homo sapiens, UniProt O95238 1-335).
T9 sequence: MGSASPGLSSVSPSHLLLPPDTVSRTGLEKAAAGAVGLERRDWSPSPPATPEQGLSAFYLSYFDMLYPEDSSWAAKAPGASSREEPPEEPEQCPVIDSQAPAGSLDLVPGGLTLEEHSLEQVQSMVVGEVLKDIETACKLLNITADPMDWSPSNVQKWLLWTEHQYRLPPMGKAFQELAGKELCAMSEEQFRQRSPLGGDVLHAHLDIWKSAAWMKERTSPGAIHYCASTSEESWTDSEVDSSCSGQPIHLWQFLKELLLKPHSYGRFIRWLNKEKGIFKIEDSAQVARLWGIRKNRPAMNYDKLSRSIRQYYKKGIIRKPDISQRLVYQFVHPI
Conditions: protein: recombinant; tags: N-terminal GST; dsDNA, one strand shown. Summed up:
as §1

In another assay the target is T10, ETV7 (Homo sapiens, UniProt Q9Y603 1-341).
T10 sequence: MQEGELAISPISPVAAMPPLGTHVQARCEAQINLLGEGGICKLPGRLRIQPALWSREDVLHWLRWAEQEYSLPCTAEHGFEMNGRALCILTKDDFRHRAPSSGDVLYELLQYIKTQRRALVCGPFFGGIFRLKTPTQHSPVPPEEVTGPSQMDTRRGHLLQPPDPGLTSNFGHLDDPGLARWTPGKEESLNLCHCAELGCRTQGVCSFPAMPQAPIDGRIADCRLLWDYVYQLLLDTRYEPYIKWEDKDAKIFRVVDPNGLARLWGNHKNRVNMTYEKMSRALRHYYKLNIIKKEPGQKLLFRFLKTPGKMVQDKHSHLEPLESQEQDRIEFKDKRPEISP
Conditions: protein: recombinant; tags: N-terminal GST; dsDNA, one strand shown. Summed up:
as §1

The target in the next assay is T11, ELF5 (Homo sapiens, UniProt Q9UKW6-2 1-255).
T11 sequence: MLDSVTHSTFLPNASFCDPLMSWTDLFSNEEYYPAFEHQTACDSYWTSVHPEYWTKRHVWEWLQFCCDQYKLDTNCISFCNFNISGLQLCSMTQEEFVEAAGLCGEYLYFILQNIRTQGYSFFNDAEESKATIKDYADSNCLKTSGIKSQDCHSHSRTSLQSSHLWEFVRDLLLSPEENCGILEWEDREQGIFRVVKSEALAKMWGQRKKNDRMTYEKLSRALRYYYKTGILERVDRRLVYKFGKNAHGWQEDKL
Conditions: protein: recombinant; tags: N-terminal GST; dsDNA, one strand shown. Summed up:
as §1

In another assay the target is T12, ETV3 (Homo sapiens, UniProt P41162-2 1-143).
T12 sequence: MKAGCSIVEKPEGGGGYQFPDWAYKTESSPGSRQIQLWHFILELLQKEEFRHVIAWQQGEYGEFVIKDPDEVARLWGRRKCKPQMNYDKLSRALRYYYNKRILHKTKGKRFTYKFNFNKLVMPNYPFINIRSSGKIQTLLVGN
Conditions: protein: recombinant; tags: N-terminal GST; dsDNA, one strand shown. The procedure, abridged: as §1

The next assay deals with ETV6 (Homo sapiens, UniProt P41212 1-452). Conditions: protein: recombinant; tags: N-terminal GST; dsDNA, one strand shown. The procedure, abridged:
as §1

ETV5, sequence (P41161 whole entry): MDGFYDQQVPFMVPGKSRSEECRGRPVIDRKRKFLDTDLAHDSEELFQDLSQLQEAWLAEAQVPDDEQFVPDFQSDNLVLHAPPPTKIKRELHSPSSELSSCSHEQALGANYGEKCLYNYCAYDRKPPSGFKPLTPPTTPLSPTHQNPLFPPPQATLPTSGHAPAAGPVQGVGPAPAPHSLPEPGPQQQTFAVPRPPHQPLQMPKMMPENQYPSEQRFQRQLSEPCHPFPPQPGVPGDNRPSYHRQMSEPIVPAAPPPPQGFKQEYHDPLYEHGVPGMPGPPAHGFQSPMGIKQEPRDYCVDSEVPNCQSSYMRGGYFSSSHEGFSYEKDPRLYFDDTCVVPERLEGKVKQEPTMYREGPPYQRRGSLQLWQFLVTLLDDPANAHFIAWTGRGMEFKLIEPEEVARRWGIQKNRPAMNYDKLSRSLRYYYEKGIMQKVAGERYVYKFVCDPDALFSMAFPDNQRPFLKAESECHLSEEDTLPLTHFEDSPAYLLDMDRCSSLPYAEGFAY
ELF4, sequence (Q99607 whole entry): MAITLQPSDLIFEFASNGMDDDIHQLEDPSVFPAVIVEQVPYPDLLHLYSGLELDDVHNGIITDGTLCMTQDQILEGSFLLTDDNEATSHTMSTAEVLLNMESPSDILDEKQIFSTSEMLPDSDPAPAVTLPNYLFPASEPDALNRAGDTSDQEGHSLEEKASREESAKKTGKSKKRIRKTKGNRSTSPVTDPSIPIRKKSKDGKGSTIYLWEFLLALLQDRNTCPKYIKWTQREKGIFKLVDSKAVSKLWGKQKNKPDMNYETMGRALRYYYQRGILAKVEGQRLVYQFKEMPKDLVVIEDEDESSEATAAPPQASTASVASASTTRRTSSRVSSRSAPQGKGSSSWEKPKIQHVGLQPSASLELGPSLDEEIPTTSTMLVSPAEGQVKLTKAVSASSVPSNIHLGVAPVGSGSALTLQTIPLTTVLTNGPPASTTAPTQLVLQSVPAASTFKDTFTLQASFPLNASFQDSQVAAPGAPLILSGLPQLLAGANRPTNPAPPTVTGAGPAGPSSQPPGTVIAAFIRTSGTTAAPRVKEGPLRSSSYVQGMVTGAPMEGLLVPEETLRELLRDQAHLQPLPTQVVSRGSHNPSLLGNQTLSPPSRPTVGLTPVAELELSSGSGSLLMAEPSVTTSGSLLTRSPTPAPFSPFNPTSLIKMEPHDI
ETV6, sequence (P41212 whole entry): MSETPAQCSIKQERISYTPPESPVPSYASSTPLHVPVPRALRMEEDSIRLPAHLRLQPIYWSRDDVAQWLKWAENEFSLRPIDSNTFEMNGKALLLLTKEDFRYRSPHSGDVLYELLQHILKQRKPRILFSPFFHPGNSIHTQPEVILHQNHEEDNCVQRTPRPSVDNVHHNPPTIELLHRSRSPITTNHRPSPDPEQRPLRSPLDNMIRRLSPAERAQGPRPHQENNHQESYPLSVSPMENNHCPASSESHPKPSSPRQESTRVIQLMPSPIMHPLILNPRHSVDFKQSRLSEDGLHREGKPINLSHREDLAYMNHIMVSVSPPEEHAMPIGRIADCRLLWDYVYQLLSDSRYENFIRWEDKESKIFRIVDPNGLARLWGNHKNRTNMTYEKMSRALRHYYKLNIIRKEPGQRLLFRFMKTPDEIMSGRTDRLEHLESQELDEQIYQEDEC
HSF1, sequence (Q00613 whole entry): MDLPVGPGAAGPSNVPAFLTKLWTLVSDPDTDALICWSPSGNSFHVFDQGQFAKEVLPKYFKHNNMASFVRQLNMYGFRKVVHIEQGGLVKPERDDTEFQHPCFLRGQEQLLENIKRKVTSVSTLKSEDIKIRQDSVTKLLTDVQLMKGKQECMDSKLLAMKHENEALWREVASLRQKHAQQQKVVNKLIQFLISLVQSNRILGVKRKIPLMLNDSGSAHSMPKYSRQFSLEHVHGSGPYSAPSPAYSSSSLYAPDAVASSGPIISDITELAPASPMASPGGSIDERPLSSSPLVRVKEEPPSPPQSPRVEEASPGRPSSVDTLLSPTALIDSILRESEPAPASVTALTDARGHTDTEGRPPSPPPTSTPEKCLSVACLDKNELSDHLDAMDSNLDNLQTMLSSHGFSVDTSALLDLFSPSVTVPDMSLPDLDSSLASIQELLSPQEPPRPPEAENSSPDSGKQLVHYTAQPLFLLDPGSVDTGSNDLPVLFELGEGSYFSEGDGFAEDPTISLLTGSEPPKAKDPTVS
ETV1, sequence (P50549 whole entry): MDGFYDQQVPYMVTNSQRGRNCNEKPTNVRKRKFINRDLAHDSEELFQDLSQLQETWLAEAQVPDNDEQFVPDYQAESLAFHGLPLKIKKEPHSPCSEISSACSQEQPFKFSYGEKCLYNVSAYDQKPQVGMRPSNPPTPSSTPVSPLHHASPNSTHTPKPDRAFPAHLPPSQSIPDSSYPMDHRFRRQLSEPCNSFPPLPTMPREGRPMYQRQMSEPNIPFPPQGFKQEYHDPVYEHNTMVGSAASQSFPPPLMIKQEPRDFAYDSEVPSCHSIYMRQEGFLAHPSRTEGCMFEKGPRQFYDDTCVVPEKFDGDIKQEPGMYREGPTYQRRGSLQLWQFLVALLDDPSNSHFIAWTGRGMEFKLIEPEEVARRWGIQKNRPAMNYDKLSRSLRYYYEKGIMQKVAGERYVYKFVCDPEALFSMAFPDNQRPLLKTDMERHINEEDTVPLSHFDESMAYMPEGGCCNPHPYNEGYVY

For TTCTCA, the binding signal with FEV is 1.3 fold enrichment (6-mer frequency, TF over GST control); with ETV5, 1.33 fold enrichment (6-mer frequency, TF over GST control); with HSF1, 1.65 fold enrichment (6-mer frequency, TF over GST control); with SPIC, 1.5 fold enrichment (6-mer frequency, TF over GST control); in the assay with ELF4, 1.27 fold enrichment (6-mer frequency, TF over GST control); with ELK4, 1.34 fold enrichment (6-mer frequency, TF over GST control). Further, the binding signal with ETV2 is 1.32 fold enrichment (6-mer frequency, TF over GST control); with ELF3, 1.39 fold enrichment (6-mer frequency, TF over GST control); with CRX it was 1.34 fold enrichment (6-mer frequency, TF over GST control); with ETV1, 1.35 fold enrichment (6-mer frequency, TF over GST control); with ERF it was 1.21 fold enrichment (6-mer frequency, TF over GST control); in the assay with ETV3L, 1.23 fold enrichment (6-mer frequency, TF over GST control). The binding signal in the assay with ETS2 is 1.21 fold enrichment (6-mer frequency, TF over GST control); in the assay with SPDEF it was 1.17 fold enrichment (6-mer frequency, TF over GST control); with ETV7, 1.26 fold enrichment (6-mer frequency, TF over GST control); with ELF5, 1.23 fold enrichment (6-mer frequency, TF over GST control); with ETV3, 1.34 fold enrichment (6-mer frequency, TF over GST control); with ETV6, 1.26 fold enrichment (6-mer frequency, TF over GST control).
